Sampled rows, rich in hits. Any-hit rate of the full collection: about 0.44%.
USP1-UAF1 inh = USP1/UAF1 (human) deubiquitinase inhibition. O94782. recombinant USP1/UAF1, Ub-Rhodamine cleavage fluorescence. Potency, µM (series often up to 57.1 µM), hits mostly inhibitors. actives 0.23% (n = 390,000). AID 743255; also: nearly all actives have a fitted effect of over 60% in size
Target sequence (O94782 whole entry, looked up): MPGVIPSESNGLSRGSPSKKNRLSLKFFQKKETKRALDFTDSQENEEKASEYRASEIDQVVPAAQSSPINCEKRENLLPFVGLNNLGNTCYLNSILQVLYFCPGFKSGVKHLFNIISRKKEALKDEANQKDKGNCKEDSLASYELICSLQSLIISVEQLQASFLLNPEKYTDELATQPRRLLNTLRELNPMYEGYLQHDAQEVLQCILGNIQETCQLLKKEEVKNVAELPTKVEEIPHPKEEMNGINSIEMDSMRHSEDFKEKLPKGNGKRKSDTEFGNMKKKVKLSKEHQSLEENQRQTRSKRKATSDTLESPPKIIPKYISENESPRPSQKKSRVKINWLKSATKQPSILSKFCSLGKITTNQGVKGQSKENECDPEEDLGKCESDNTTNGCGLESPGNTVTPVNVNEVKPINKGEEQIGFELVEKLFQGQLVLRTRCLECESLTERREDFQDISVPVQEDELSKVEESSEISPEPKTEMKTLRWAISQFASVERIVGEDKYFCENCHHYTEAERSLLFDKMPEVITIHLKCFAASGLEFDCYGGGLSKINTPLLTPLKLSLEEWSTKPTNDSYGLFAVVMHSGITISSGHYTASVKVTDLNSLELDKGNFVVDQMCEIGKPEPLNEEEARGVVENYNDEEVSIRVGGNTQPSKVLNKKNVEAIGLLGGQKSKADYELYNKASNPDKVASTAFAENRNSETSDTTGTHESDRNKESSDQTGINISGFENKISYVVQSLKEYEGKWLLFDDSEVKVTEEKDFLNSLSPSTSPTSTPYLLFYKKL
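High-throughput fluorogenic screen: 1nM USP1/UAF1 complex, Ub-Rho substrate 150nM final, 50mM HEPES pH 7.8 with 0.5mM EDTA, 0.1 mg/ml BSA, 1mM TCEP and 0.01% Tween-20.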
EPAC2 ag = EPAC2 (human) agonism; EPAC2 activation, biochemical qHTS; response scale: 100% = 6.5 mM cAMP response; actives 0.079% (n = 360,000); Potency, µM (doses to about 154 µM), most hits filed as activators; Q8WZA2; also: nearly all actives have a fitted effect of over 50% in size
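Fluorescence exchange assay: 100 nM EPAC2 with 250 nM RAP1B-BODIPY-GDP and 50 uM GDP; compounds tested as a concentration-titration series (qHTS). Loss of Rap1-bound BODIPY-GDP fluorescence read at 480/540 nm; data normalized to 6.5 mM cAMP.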
EPAC1 agonist = agonists of human EPAC1; O95398; EPAC1 agonist qHTS, biochemical assay; response scale: 100% = response to 6.5 mM cAMP; Potency, µM (top dose mostly 154 µM), hits mostly activators; actives 0.073% (n = 360,000); AID 720707; also: nearly all actives have a fitted effect of over 60% in size
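Nucleotide exchange assay: 100 nM EPAC1 with 250 nM Rap1B loaded with BODIPY-GDP and 50 uM GDP, room temperature. Fluorescence (480/540 nm) read every 5 min for 30 min; signal change normalized to 6.5 mM cAMP as full agonist.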
EPAC1 antag = EPAC1 (human) antagonism | EPAC1 GEF assay, Rap1b-BODIPY-GDP exchange fluorescence | Potency, µM (doses to about 115 µM), most hits filed as inhibitors | actives 0.14% (n = 360,000) | AID 720709; also: nearly all actives have a fitted effect of over 50% in size
EPAC2 antag = EPAC2 (human) antagonism | Q8WZA2 | EPAC2 GEF exchange of Rap1B-BODIPY-GDP, fluorescence | Potency, µM (titrated, usually from 114 µM), hits mostly inhibitors | actives 0.18% (n = 360,000) | AID 720708; also: nearly all actives have a fitted effect of over 45% in size
Large screens that a line does not name were inactive; ! = repeats disagree. Calls follow the shape of the dose curve; as a rule, active = well fitted curve in the direction sought with a large enough effect; inconclusive = small, poorly fitted or top-dose-only effect, or another doubt; inactive = no such curve, though single readings can be large; an effect the other way counts as inactive or inconclusive.

Cc1ccc(NC(=O)Cn2c(=O)n(Cc3ccc4c(c3)OCO4)c(=O)c3ccc(C(=O)NC4CCCCC4)cc32)c(C)c1	none (no result: EPAC2 ag, EPAC1 agonist, EPAC1 antag, EPAC2 antag)
CCCCCOc1ccc(NC(=O)Cc2csc(C)n2)cc1	none (no result: EPAC2 ag, EPAC1 agonist, EPAC1 antag, EPAC2 antag)
O=C(O)C(c1ccccc1)N1C(=O)/C(=C\c2ccc(-c3ccc(Br)cc3)o2)SC1=S (stereo not drawn)	none
CC(C)CC1C(=O)N(Cc2cn(CCC3OCCCO3)nn2)CCS(=O)(=O)N1Cc1ccc(-c2ccc(F)cc2)cc1 (stereo not drawn)	EPAC2 antag 22µM
Cn1cc(/C=C2\SC(=S)N(NC(=O)c3ccccc3Cl)C2=O)c2ccccc21	USP1-UAF1 inh inconclusive, EPAC2 ag inconclusive, EPAC1 agonist 100µM
Clc1ccccc1C1CC(c2ccccc2)=Nc2ccccc2N1 (stereo not drawn)	USP1-UAF1 inh 50µM
Cc1ccc(NC2=C(NCCO)C(=O)c3ccccc3C2=O)cc1	USP1-UAF1 inh 14µM, EPAC2 antag inconclusive
CC(/C=C1\SC(=S)N(CCC(=O)Nc2cccc(C(=O)O)c2)C1=O)=C\c1ccccc1	EPAC1 antag 79µM, EPAC2 antag inconclusive
COc1ccc2cc3[n+](cc2c1O)CCc1cc2c(cc1-3)OCO2	EPAC1 antag inconclusive, EPAC2 antag 89µM (no result: USP1-UAF1 inh)
CCOC1(c2ccccc2)OC(=O)c2ccccc21 (stereo not drawn)	EPAC2 antag inconclusive
CCOc1ccccc1NC(=O)Cn1c(=O)n(CC(=O)NCc2ccccc2Cl)c(=O)c2sccc21	none (no result: EPAC2 ag, EPAC1 agonist, EPAC1 antag, EPAC2 antag)
Cc1ccc(C(=O)NN2C(=O)/C(=C/c3cn(C)c4ccccc34)SC2=S)cc1	EPAC1 agonist 100µM
CSCC[C@H](NC(=O)N1CCn2c1nc1ccccc12)C(=O)NCc1ccccc1	none
Cc1cc(C)c2sc(N(CCCN(C)C)C(=O)c3ccc(S(=O)(=O)N(C)C4CCCCC4)cc3)nc2c1	EPAC1 agonist 45µM
CCOC(=O)COc1ccc(Br)cc1/C=C/c1[nH]c(=O)[nH]c(=O)c1[N+](=O)[O-]	EPAC1 antag 32µM
COc1cccc(C(=O)NC2CCCN(C3Cc4ccccc4C3)C2)c1OC (stereo not drawn)	none
CN=c1sc2c(n1C)C(=O)c1ccccc1C2=O	USP1-UAF1 inh 16µM
Cc1ccc(C(=O)NN2C(=O)/C(=C/c3cccn3C)SC2=S)cc1	USP1-UAF1 inh inconclusive
CC[N+](CC)(CC)CCCCOc1ccc2c(c1)C(=O)c1cc(OCCCC[N+](CC)(CC)CC)ccc1-2	none
CCOC(=O)C1=C(C)NC(C)=C(C(=O)OCC)C1	USP1-UAF1 inh 22µM!, EPAC1 agonist inconclusive
CCCCCc1c(-c2ccccc2F)ncn1CCc1ccccc1OC	EPAC2 antag inconclusive (no result: USP1-UAF1 inh)
COC(=O)c1ccccc1S(=O)(=O)N1CCC(NC(=O)C(Cc2cccc(OC)c2OC)NC(C)=O)CC1 (stereo not drawn)	none
COc1cc2c3nnc(-c4ccc(F)cc4)c-3cn(Cc3ccc(C)cc3)c2cc1OC	USP1-UAF1 inh 32µM
Cn1cccc1/C=C1\SC(=S)N(NC(=O)c2ccccc2Cl)C1=O	none
CN(C)/C=C/C1=CC(=O)CC(C)(C)C1	USP1-UAF1 inh inconclusive
O=C(CCN1C(=O)/C(=C/c2ccco2)SC1=S)Nc1ccc(C(=O)O)c(O)c1	USP1-UAF1 inh inconclusive
CC(=O)Nc1cccc(C(=O)/C=C/c2ccc(F)cc2)c1	EPAC1 antag 79µM
CCN(C(=O)COC(=O)c1ccc(C=O)cc1)c1c(N)n(Cc2ccccc2)c(=O)[nH]c1=O	none
O=c1c2cc([N+](=O)[O-])cc([N+](=O)[O-])c2[nH]n1-c1ccccc1	EPAC1 antag inconclusive, EPAC2 antag 45µM
COc1ccccc1/C=C1\SC(=S)N(CCC(=O)Nc2ccc(C(=O)O)c(O)c2)C1=O	EPAC1 antag 50µM
COc1ccc(C(=O)c2sc3nc4c(c(C(F)(F)F)c3c2N)CN(C(C)=O)CC4)cc1OC	USP1-UAF1 inh 40µM (no result: EPAC2 ag, EPAC1 agonist, EPAC1 antag, EPAC2 antag)
CCOC(=O)[C@H]1[C@H]2COc3ccc(OC)cc3[C@@H]2N2C(=O)c3cc(F)c(F)cc3NC(=O)[C@@]12C	none
COc1cccc2cc(/C(=N/O)c3ccccc3)oc12	EPAC2 antag 50µM
COc1cccc(Cn2nc3c4cc(F)ccc4n(Cc4ccc(F)cc4)cc-3c2=O)c1	none
CCOc1cc(/C=C2\SC(=O)N(CC(=O)Nc3ccccc3F)C2=O)cc([N+](=O)[O-])c1O	EPAC1 antag inconclusive, EPAC2 antag inconclusive
CCc1cc[n+](C2=C([O-])c3ccccc3C(=O)/C2=N\S(=O)(=O)c2cccs2)cc1	USP1-UAF1 inh 18µM, EPAC1 antag inconclusive
COc1cc(/C=C2\SC(=O)N(CC(=O)Nc3cccc(C)c3)C2=O)cc([N+](=O)[O-])c1O	EPAC1 antag inconclusive, EPAC2 antag 50µM
CN(C)c1ccc(/C=C2\CCC/C(=C\c3ccccc3)C2=O)cc1	USP1-UAF1 inh 32µM, EPAC2 ag inconclusive
CCOC(=O)COc1ccc(Br)cc1/C=C\c1[nH]c(=O)[nH]c(=O)c1[N+](=O)[O-]	EPAC1 antag inconclusive
CCOC(=O)c1c(CSc2ccccc2)n(C)c2cc(Br)c(OCC(O)CNC(CO)(CO)CO)cc12 (stereo not drawn)	USP1-UAF1 inh inconclusive, EPAC2 ag inconclusive, EPAC2 antag 40µM
Cc1nn(CCCC(=O)NC(C)c2ccccc2)c(=O)c2nn(-c3ccccc3)c(C)c12 (stereo not drawn)	none
Cc1ccc(CN(Cc2ccco2)C(=O)COc2ccccc2C)cc1	none (no result: EPAC2 ag, EPAC1 agonist, EPAC1 antag, EPAC2 antag)
C[N+]1(C)CCC(=C2c3ccccc3CC(=O)c3sccc32)CC1	USP1-UAF1 inh 28µM
O=C(O)C(c1ccccc1)N1C(=O)/C(=C\c2ccc(-c3ccccc3Cl)o2)SC1=S (stereo not drawn)	USP1-UAF1 inh inconclusive, EPAC2 ag 112µM
Cc1ccc(S(=O)(=O)c2nc(-c3ccco3)oc2SC(C)C)cc1	USP1-UAF1 inh inconclusive, EPAC2 antag 56µM
COc1cc(OC)cc(C(=O)NNC(=O)CCC(=O)c2cccs2)c1	none
CCCC1C(C(=O)OCC)=C(C)NC(C)=C1C(=O)OCC	none
O=C(O)COc1ccccc1/C=N/NC(=O)CSc1nnc(SCc2ccc(Cl)cc2)s1	none
COc1cc2c3nnc(-c4ccccc4)c-3cn(Cc3ccc(F)cc3)c2cc1OC	EPAC2 antag 71µM
CC(C)(C)c1ccc(OCCSc2nc(-c3cccs3)nc3cc(=O)[nH]n23)cc1	none (no result: EPAC2 ag, EPAC1 agonist, EPAC1 antag, EPAC2 antag)
CC(=O)Nc1cccc(C(=O)/C=C/c2ccc(Br)cc2)c1	none
Cc1ccc(-c2ccc(CN3C(CC(C)C)C(=O)N(Cc4cn(CCC5OCCCO5)nn4)CCS3(=O)=O)cc2)cc1 (stereo not drawn)	EPAC2 antag inconclusive
CC(=O)Nc1cccc(C(=O)/C=C/c2ccc(N(C)C)cc2)c1	USP1-UAF1 inh 5.6µM
CC(C)c1ccc(N(C(=O)CNC(=O)c2ccco2)C(C(=O)NC2CCCC2)c2cccnc2)cc1 (stereo not drawn)	none

Source: PubChem
